Experimental data published in PubChem BioAssay (Tox21).
Results filed as inconclusive are left out. The source made the active and inactive calls. Unless noted, calls come from the whole dose curve; as a rule, active = well fitted curve in the direction sought with a large enough effect in the repeat runs; inconclusive = weak or mixed curves; inactive = no such curve, though single readings can be large; an effect the other way counts as inactive or inconclusive.

How the values were obtained:
[1] = qHTS assay to identify small molecule antagonists of the estrogen receptor beta (ER-beta) signaling pathway - cell viability counter screen (AID 1259382);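 note: HEK293T cells carrying ER-beta-UAS-bla reporter stimulated with estradiol; series mostly up to about 92 µM; nearly all actives have a fitted effect of over 55% in size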
In short: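 ER-beta-UAS-bla HEK293T cells (2,000/well, 2% charcoal-stripped FBS) were pre-incubated 6 hr at 37C, then given compound plus 1nM final 17-beta-estradiol for 16 hr. Viability was read in the same wells by CellTiter-Glo luminescence after 30 min at room temperature.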

[2] = qHTS assay to identify small molecule agonists or antagonists of the thyroid stimulating hormone receptor (TSHR) signaling pathway - wild type cell line counter screen (AID 1259384; calls by dose curve)
In short: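 Wild-type HEK293 cells were plated 18 h at 37 C/5% CO2, pin-dosed with compound plus Ro20-1724 medium, held 30 min at room temperature, then given cAMP-d2 and anti-cAMP-cryptate; fluorescence was read after 1 h. Fifteen concentrations, triplicate.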

[3] = biological target: Thyrotropin receptor (Homo sapiens) (UniProt P16473); experiment: qHTS assay to identify small molecule antagonists of the thyroid stimulating hormone receptor (TSHR) signaling pathway (AID 1259385; calls by dose curve; note: nearly all actives have a fitted effect of over 20% in size)
In short: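 TSHR-HEK293 cells were plated and held 18 h at 37C/5% CO2, then given compound plus Ro20-1724 and stimulated with TSH at 1.5 ng/mL final. After 30 min at room temperature, cAMP was detected with cAMP-d2/anti-cAMP-cryptate (1 h) by fluorescence.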

[4] = qHTS assay to identify small molecule agonists of the estrogen receptor alpha (ER-alpha) signaling pathway in the presence of an antagonist - cell viability counter screen (AID 1259386);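 note: series mostly up to about 92 µM; cells exposed to compounds for 22 h at 37 °C before the viability read; nearly all actives have a fitted effect of over 30% in size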
In short: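 VM7Luc4E2 cells (endogenous full-length ER-alpha, 4×ERE-luciferase) were held 5 days in phenol red-free medium with 10% charcoal-stripped FBS, plated, then given 10.0nM ICI-182,780 and compounds at 15 concentrations for 22hr at 37C; viability read by CellTiter-Fluor fluorescence.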

[5] = biological target: Progesterone receptor (Homo sapiens) (UniProt P06401); experiment: qHTS assay to identify small molecule agonists of the progesterone receptor (PR) signaling pathway (AID 1346784; calls by dose curve; note: nearly all actives have a fitted effect of over 30% in size)
In short: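 Fluorescence from LiveBLAzer B/G FRET substrate cleavage (2 hr, RT) reported PR activation in PR-UAS-bla HEK 293T cells treated 16 hr at 37C/5% CO2 with compounds; medium contained 2% charcoal-stripped FBS.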

[6] = biological target: Progesterone receptor (Homo sapiens) (UniProt P06401); experiment: qHTS assay to identify small molecule antagonists of the progesterone receptor (PR) signaling pathway (AID 1346795; active = well fitted inhibition curve with a large enough effect in the signal ratio in the repeat runs, not every such curve was filed as active; the % refers to the signal ratio)
In short: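 Fluorescence intensity measured 2 hr after adding beta-lactamase FRET substrate to PR-UAS-bla HEK293T cells that had been co-treated 16 hr with compound and 1 nM R5020 (final concentration) in 2% charcoal-stripped FBS.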

[7] = qHTS assay to identify small molecule antagonists of the progesterone receptor (PR) signaling pathway - cell viability counter screen (AID 1346798); note: series mostly up to about 92 µM; nearly all actives have a fitted effect of over 50% in size
In short: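 CellTiter-Glo luminescence; PR-UAS-bla HEK293T, 3,000 cells/well; compound + R5020, 16 hr, 37C/5% CO2; 30 min RT before read.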

[8] = qHTS assay to identify small molecule agonists of the progesterone receptor (PR) signaling pathway - cell viability counter screen (AID 1346799; calls by dose curve; note: nearly all actives have a fitted effect of over 45% in size)
In short: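 In parallel with the beta-lactamase readout, cytotoxicity toward PR-UAS-bla HEK293T cells was measured by CellTiter-Glo luminescence following 16 hr compound incubation in 2% charcoal-stripped FBS medium.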

[9] = qHTS assay to identify small molecule antagonists of the TGF-beta/Smad signaling pathway - cell viability counter screen (AID 1346824); note: nearly all actives have a fitted effect of over 50% in size
In short: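 SBE-bla HEK 293T cells were plated overnight at 37 C, then given compounds in DMSO plus TGF-beta1 (added as 0.25 ng/mL solution) for 5 hr. After the bla read, CellTiter-Glo was added to the same wells and luminescence read after 30 min at room temperature.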

[10] = qHTS assay to identify small molecule agonists of the TGF-beta/Smad signaling pathway - cell viability counter screen (AID 1346829); note: top concentration of the series differs between compounds; nearly all actives have a fitted effect of over 45% in size
In short: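 CellTiter-Glo luminescence readout; SBE-bla HEK 293T cells, overnight plating, compound 5 hr at 37 C/5% CO2, then bla substrate 2 hr RT, then CellTiter-Glo 30 min RT.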

[11] = qHTS assay to identify small molecule agonists of the TGF-beta/Smad signaling pathway (AID 1346859; active = well fitted activation curve with a large enough effect in the signal ratio in the repeat runs, not every such curve was filed as active; the % refers to the signal ratio; note: series mostly up to about 77 µM)
In short: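 After overnight seeding, SBE-bla HEK 293T cells are dosed with compounds in DMSO and kept 5 hr at 37 C, 5% CO2. LiveBLAzer-type FRET substrate is then applied for 2 hr at room temperature.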

[12] = biological target: Thyrotropin-releasing hormone receptor (Homo sapiens) (UniProt P34981); experiment: qHTS assay to identify small molecule antagonists of the thyrotropin-releasing hormone receptor (TRHR) signaling pathway (AID 1346877; active = well fitted inhibition curve with a large enough effect in the repeat runs, not every such curve was filed as active; note: series mostly up to about 51 µM)
In short: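 TRHR-expressing HEK293 cells were seeded, cultured 18 h at 37 °C, then loaded with calcium dye for 2 h. Compounds were pre-incubated 5 min at room temperature before 1 nM TRH (final) was added, and kinetic fluorescence was recorded for 3 min.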

[13] = biological target: Thyrotropin-releasing hormone receptor (Homo sapiens) (UniProt P34981); experiment: qHTS assay to identify small molecule agonists of the thyrotropin-releasing hormone receptor (TRHR) signaling pathway (AID 1346891; calls by dose curve; note: series mostly up to about 58 µM)
In short: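 Compounds were tested as agonists at 15 concentrations, in triplicate, on TRHR-Hek293 cells; calcium-sensitive dye fluorescence was recorded for 3 min following addition.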

[14] = Human pregnane X receptor (PXR) small molecule agonists, qHTS cell viability counter screen (AID 1346977); note: nearly all actives have a fitted effect of over 50% in size
In short: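 Viability counter screen: CellTiter-Fluor signal in PXR-Luc HepG2 cells, 24hr compound exposure, 37C, 5% CO2.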

[15] = Caspase-3/7 induction in HepG2 cells by small molecules, qHTS assay (AID 1346978); note: nearly all actives have a fitted effect of over 15% in size
In short: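 Wild-type HepG2 cells (2,000/well) were settled 5 h at 37 C, 5% CO2, then exposed to compounds in DMSO for 17 h. Caspase-3/7 activity was read by luminescence 30 min after adding Caspase-Glo 3/7 reagent at room temperature.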

[16] = Caspase-3/7 induction in CHO-K1 cells by small molecules, qHTS assay (AID 1346980); note: nearly all actives have a fitted effect of over 15% in size
In short: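 Wild-type cells were seeded at 1,500 per well and settled 5 hr at 37 C, 5% CO2, then exposed to DMSO-dissolved compounds for 17 hr. Caspase-Glo 3/7 reagent was added, and luminescence was read after 30min at room temperature.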

[17] = Caspase-3/7 induction in HepG2 cells by small molecules, qHTS cell viability counter screen (AID 1346981); note: series mostly up to about 92 µM; nearly all actives have a fitted effect of over 30% in size
In short: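 Wild-type HepG2 cells (2,000/well) were allowed to settle for 5 hr at 37 C, 5% CO2, then dosed with compounds in DMSO by pin transfer. After 16 hr at 37 C, CellTiter-Fluor was added and fluorescence read 1 hr later.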

[18] = biological target: Nuclear receptor subfamily 1 group I member 2 (Homo sapiens) (UniProt O75469); experiment: Human pregnane X receptor (PXR) small molecule agonists, qHTS assay (AID 1346982); note: nearly all actives have a fitted effect of over 35% in size
In short: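 PXR-Luc HepG2 cells (CYP3A4 promoter-driven luciferase) were seeded in medium with 5% charcoal-stripped FBS, left 5 hr at 37 C, then exposed to compounds in DMSO for 24 hr. Luminescence was read after ONE-Glo addition.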

[19] = biological target: Estrogen receptor (Homo sapiens) (UniProt P03372); experiment: qHTS assay to identify small molecule agonists of the estrogen receptor alpha (ER-alpha) signaling pathway in the presence of an antagonist (AID 1259383; calls by dose curve; note: top concentration of the series differs between compounds; nearly all actives have a fitted effect of over 15% in size)
In short: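 VM7Luc4E2 cells (endogenous full-length ER-alpha, 4×ERE-luciferase) were precultured 5 days in phenol red-free medium with 10% charcoal-stripped FBS, given 10.0nM ICI-182,780 (final), then treated with compounds at 15 concentrations for 22hr at 37C; luminescence read with ONE-Glo.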

[20] = Caspase-3/7 induction in CHO-K1 cells by small molecules, qHTS cell viability counter screen (AID 1346979); note: nearly all actives have a fitted effect of over 35% in size
In short: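 Viability readout by fluorescence (CellTiter-Fluor) on wild-type CHO-K1 cells exposed for 16hr at 37C and 5% CO2 to compounds delivered in DMSO; reagent incubated 1hr before reading.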
% is set by controls: 0 for no effect and ±100 for the full control effect.

Chain of Thyrotropin receptor (Homo sapiens) (P16473 whole entry, looked up): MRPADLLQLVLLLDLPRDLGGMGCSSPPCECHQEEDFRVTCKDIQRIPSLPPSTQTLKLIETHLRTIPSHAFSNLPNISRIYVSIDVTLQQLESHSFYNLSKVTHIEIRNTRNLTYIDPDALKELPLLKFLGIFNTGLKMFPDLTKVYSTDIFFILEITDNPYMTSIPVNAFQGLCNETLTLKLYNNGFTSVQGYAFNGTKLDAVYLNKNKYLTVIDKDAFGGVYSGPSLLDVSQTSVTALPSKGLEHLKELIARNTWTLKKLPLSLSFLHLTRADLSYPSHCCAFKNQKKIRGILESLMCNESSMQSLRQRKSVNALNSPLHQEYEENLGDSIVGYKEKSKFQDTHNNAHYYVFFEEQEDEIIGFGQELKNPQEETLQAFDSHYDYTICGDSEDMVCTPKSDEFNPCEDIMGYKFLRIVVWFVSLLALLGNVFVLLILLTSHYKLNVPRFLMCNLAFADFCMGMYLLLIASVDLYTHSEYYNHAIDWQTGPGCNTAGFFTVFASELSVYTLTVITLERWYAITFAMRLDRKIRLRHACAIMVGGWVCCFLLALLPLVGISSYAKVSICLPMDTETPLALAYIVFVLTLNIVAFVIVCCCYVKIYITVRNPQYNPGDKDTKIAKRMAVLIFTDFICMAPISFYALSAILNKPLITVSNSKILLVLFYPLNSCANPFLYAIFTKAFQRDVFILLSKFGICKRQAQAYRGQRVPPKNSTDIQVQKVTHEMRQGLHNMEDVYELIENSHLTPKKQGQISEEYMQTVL
Chain of Nuclear receptor subfamily 1 group I member 2 (Homo sapiens) (O75469 whole entry, looked up): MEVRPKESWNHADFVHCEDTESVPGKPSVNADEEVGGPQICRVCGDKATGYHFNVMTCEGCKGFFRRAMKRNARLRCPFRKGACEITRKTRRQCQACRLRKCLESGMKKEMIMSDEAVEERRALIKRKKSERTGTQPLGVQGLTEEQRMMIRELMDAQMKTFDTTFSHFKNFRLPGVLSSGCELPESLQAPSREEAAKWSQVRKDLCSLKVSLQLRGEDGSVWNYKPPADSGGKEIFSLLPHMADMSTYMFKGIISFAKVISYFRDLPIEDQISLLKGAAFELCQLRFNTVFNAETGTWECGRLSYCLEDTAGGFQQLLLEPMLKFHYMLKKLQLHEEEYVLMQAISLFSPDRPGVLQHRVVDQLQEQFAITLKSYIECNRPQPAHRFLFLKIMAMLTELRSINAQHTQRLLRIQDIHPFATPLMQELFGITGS
Chain of Thyrotropin-releasing hormone receptor (Homo sapiens) (P34981 whole entry, looked up): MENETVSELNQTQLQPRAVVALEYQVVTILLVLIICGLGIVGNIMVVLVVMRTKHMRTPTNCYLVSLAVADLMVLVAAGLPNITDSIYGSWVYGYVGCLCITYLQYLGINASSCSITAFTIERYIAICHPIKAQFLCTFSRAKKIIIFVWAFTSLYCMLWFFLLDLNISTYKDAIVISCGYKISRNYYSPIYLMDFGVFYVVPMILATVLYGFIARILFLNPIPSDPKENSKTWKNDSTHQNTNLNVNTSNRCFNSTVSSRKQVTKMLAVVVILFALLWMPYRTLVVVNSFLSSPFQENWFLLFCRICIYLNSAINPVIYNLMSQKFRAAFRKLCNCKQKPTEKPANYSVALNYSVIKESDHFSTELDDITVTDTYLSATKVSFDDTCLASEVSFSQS
Chain of Progesterone receptor (Homo sapiens) (P06401 whole entry, looked up): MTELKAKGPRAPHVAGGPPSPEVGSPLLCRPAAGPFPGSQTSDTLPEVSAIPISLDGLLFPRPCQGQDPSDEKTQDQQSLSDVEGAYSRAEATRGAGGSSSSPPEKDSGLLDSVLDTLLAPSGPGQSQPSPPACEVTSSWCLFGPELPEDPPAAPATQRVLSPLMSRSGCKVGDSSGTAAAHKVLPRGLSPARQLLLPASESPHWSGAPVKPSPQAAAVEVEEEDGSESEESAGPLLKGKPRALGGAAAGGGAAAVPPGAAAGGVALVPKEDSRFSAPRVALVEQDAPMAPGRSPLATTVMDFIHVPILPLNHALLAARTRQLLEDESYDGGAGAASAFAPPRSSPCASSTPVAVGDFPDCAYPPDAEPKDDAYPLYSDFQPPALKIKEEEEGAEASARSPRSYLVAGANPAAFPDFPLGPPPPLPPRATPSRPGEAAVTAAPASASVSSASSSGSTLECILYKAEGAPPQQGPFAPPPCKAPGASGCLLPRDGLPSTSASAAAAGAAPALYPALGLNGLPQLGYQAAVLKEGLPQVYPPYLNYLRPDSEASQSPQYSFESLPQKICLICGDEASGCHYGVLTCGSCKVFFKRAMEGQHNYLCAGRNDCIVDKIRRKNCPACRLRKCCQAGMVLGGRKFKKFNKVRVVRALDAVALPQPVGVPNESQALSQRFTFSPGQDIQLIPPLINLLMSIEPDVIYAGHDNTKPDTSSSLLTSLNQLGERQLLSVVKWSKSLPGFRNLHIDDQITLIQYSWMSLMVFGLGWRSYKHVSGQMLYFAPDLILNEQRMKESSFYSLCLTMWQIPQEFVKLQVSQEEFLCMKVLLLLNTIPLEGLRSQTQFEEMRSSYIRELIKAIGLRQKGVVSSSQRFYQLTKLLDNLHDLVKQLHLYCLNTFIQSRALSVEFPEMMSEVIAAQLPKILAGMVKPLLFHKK
Chain of Estrogen receptor (Homo sapiens) (P03372 whole entry, looked up): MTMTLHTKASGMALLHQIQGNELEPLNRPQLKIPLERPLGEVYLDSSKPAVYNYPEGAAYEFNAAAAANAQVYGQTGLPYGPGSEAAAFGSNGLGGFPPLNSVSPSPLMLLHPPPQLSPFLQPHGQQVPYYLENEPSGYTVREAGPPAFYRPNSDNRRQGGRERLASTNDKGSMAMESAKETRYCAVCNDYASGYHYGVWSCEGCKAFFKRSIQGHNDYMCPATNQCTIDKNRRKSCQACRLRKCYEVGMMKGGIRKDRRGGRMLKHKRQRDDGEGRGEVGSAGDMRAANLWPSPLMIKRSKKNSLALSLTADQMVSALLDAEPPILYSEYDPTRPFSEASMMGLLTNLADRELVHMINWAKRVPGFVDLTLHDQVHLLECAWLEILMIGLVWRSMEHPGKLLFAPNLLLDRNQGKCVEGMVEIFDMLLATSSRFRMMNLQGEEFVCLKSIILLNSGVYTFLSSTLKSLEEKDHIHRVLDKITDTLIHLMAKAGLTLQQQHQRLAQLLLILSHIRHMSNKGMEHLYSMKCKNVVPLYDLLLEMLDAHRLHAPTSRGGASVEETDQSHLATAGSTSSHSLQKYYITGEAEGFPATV

CN(C)CC/C=C1/c2ccccc2COc2ccc(CC(=O)O)cc21
inactive: outcome [1] | outcome [2] | outcome [3] | outcome [4] | Potency [5] | Potency [6] | outcome [7] | outcome [8] | outcome [9] | outcome [10] | outcome [11] | outcome [12] | outcome [13] | outcome [14] | outcome [15] | outcome [16] | outcome [17] | Potency [18]

C=C(C)[C@@H]1CC=C(C)CC1
inactive: outcome [1] | Potency [19] | outcome [4] | Potency [5] | Potency [6] | outcome [7] | outcome [8] | outcome [9] | outcome [10] | outcome [14] | outcome [15] | Potency [20] | outcome [16] | outcome [17] | Potency [18]

CCn1cc(C(=O)O)c(=O)c2cnc(N3CCCC3)nc21
inactive: activity change, negative = cytotoxicity [1] 13.9% [at 8.39 µM] | cAMP activity change [2] -5.06% [at 8.39 µM] | activity change, negative = inhibition [3] -0.0847% [at 8.39 µM] | activity change, negative = cytotoxicity [4] -1.71% [at 8.39 µM] | activation [5] 0.947% [at 8.39 µM] | activity change, negative = inhibition [6] 1.66% [at 8.39 µM] | activity change, negative = cytotoxicity [7] 1.24% [at 8.39 µM] | activity change, negative = cytotoxicity [8] 1.71% [at 8.39 µM] | viability change, negative = cytotoxic [9] 10.1% [at 6.97 µM] | activity change, negative = cytotoxicity [10] 3.95% [at 6.97 µM] | activity, negative = inhibition [12] 1.25% [at 4.65 µM] | activation [13] -0.507% [at 5.23 µM] | activity change, negative = cytotoxicity [14] -1.63% [at 8.39 µM] | caspase activation [15] 1.75% [at 8.39 µM] | activity change, negative = cytotoxicity [20] 1.69% [at 8.39 µM] | caspase-3/7 activation [16] 1.6% [at 8.39 µM] | activity change, negative = cytotoxicity [17] -1.49% [at 8.39 µM]

O=C(O)CSCC(=O)NC1CCSC1=O (configuration not stated)
inactive: outcome [1] | outcome [2] | outcome [3] | outcome [4] | Potency [5] | Potency [6] | outcome [7] | outcome [9] | outcome [10] | outcome [11] | outcome [12] | outcome [13] | outcome [14] | outcome [15] | Potency [20] | outcome [16] | outcome [17] | Potency [18]

CC(C)NCC(O)c1ccc2ccccc2c1 (configuration not stated)
inactive: outcome [1] | outcome [2] | outcome [3] | outcome [4] | Potency [5] | Potency [6] | outcome [7] | outcome [8] | outcome [9] | outcome [10] | outcome [11] | outcome [12] | outcome [13] | outcome [15] | Potency [20] | outcome [16] | outcome [17] | Potency [18]

Cn1nnc2c(C(N)=O)ncn2c1=O
inactive: outcome [1] | Potency [19] | outcome [4] | Potency [5] | Potency [6] | outcome [8] | outcome [9] | outcome [10] | outcome [11] | outcome [12] | outcome [13] | outcome [14] | outcome [15] | Potency [20] | outcome [16] | outcome [17] | Potency [18]

CC(C)NC(=O)c1ccc(C=O)cc1
inactive: outcome [1] | outcome [2] | outcome [3] | outcome [4] | Potency [5] | Potency [6] | outcome [7] | outcome [8] | outcome [9] | outcome [10] | outcome [11] | outcome [12] | outcome [13] | outcome [14] | outcome [15] | Potency [20] | outcome [16] | outcome [17] | Potency [18]
